Screening data (PubChem BioAssay)
In the library only some 3.8% were active in any assay of this set; here they are far more common.
NTR1 ag – agonists of human neurotensin receptor NTR1. activation, % at 20 µM. hit rate 0.17% among 330,000. AID 493036. NTR1-U2OS beta-arrestin-GFP spot imaging, agonist mode;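 active = activation at or above 40% of the spot to cytoplasm intensity ratio, with at least 20 cells analyzed; inconclusive = wells under 20 cells, flagged as cytotoxic or low count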
Beta apoptosis – beta cell apoptosis inhibition | protection from apoptosis, % (concentration not given with the values) | hit rate 0.8% among 300,000 | INS-1E cytokine-induced death, ATP luminescence, 48 h; percent of positive-control rescue, neutral wells zero | AID 435005;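 active = Every replicate reaches about 75%, or at least half do and their mean reaches it too, limit read from the data; inconclusive = At least half of replicates reach the limit but their mean does not; inactive = Under half of replicates reach the limit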;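 note: higher means more ATP so stronger rescue from cytokine killing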
A1 inh – inhibitors of the anti-apoptotic protein A1, read as caspase activation. caspase activation, % (concentration not given with the values). hit rate 0.066% among 330,000. AID 2462. MEF A1-2A-BIM cells, Caspase-Glo 3/7 luminescence, 3 h; percent of clofoctol response, vehicle zero;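 active = over half of replicate activation scores above 10%, or exactly half above 10 with the replicate mean above 10; inconclusive = replicate mean below 10 yet half the replicates above 10; inactive = over half of replicates below 10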
697 NFkB inh – lowers PMA/ionomycin-induced NF-kB signal in 697 B cells; 697 B-cell NF-kB luciferase reporter, 16 h; inhibition, % at 4 µM; hit rate 0.33% among 330,000; in the data active = inhibition above about 35%
Jurkat NFkB inh – inhibitors of the PMA/ionomycin-induced NF-kB reporter in Jurkat cells | PMA/ionomycin-induced NF-kB luciferase reporter, luminescence | inhibition, % at 4 µM | hit rate 0.53% among 330,000; in the data active = inhibition above about 50%
Mdm2 MdmX PPI – human Mdm2/MdmX binding inhibition; O15151+Q00987; SaOS-2 split-luciferase Mdm2/MdmX complementation, luminescence; inhibition, % at 8 µM; hit rate 3% among 330,000; AID 485346;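 active = inhibition of at least 50% at 8 µM in the primary screen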
Target sequence (O15151 whole entry, looked up): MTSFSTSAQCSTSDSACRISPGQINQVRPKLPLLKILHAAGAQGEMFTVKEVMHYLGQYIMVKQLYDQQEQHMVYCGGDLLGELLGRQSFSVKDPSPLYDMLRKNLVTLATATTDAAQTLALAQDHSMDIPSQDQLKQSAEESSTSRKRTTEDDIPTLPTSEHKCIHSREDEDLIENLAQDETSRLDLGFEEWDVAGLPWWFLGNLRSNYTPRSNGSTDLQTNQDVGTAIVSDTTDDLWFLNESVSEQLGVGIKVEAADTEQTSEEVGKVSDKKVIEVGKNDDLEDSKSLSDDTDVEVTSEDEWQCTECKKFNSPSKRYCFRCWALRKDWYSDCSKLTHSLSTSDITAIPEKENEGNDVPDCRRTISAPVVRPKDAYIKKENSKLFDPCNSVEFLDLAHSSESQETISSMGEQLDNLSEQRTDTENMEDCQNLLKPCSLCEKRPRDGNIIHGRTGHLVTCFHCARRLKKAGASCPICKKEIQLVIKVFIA
Target sequence (Q00987 whole entry, looked up): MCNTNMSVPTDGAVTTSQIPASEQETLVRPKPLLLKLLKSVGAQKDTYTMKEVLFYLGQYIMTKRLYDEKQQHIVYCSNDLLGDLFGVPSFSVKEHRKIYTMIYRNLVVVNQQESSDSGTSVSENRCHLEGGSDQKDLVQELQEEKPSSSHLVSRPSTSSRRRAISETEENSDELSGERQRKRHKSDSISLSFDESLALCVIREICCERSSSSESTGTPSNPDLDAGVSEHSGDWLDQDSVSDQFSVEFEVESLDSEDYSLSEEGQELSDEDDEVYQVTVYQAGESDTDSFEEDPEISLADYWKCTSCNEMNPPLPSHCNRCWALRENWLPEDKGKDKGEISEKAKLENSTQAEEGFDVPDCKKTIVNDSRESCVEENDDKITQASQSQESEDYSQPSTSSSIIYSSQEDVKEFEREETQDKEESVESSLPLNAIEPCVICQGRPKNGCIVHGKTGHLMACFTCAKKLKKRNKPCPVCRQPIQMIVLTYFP
Mdm2 MdmX conf – confirmation of human Mdm2/MdmX interaction inhibitors | shares compounds with Mdm2 MdmX PPI | Mdm2-MdmX binding, luminescent assay | hit rate 55% among 10,000 | AID 489028 | inhibition, % at 8 µM; in the data active = inhibition above about 40%
FLuc counter – counter-screen for Mdm2/MdmX inhibitors: full-length luciferase. hit rate 77% among 6,200. AID 504607. shares compounds with Mdm2 MdmX PPI. SaOS-2 full-length luciferase counterscreen, luminescence. inhibition, % at 8 µM;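 active = mean inhibition at 8 µM reaching about 37%, which flags the compound as non-specific, limit read from the data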;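 note: p53-null SaOS-2 cells with luciferase driven by a doxycycline-inducible promoter; compound on cells about two nights before reading with doxycycline added after day one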
Of the large screens only hits and unclear results are named; the others gave an inactive call (follow-up assays come after a bar, where shown).

CN(C)CC/C=C1\c2ccc(F)cc2Sc2cc(F)c(Cl)cc21	Mdm2 MdmX PPI 54.8 (no result: Beta apoptosis) | Mdm2 MdmX conf inactive
CN(C)CC(CCCCC(CN(C)C)C(=O)c1ccccc1)C(=O)c1ccccc1 (centres undefined)	Mdm2 MdmX PPI 56 (no result: Beta apoptosis, A1 inh) | Mdm2 MdmX conf 43 | FLuc counter 54
Cc1cc(Br)ccc1NC(=O)CNC(=O)Cn1ncc(Cl)c(Cl)c1=O	Mdm2 MdmX PPI 97 | Mdm2 MdmX conf 99 | FLuc counter 48
O=[N+]([O-])c1ccc2[nH]c(O)c(N=Nc3ccc(F)cc3)c2c1	none
CCOc1ccc2nc(NC(=O)COC)sc2c1	none
CC(=O)Nc1ccc2nc(-c3ccccc3)cn2c1	none
C/C(=N\NC(=S)Nc1ccc(F)cc1)c1ccc2c(c1)OCCO2	Mdm2 MdmX PPI 64 | Mdm2 MdmX conf 62 | FLuc counter 56
Cc1cc(=O)oc2cc(OCC(=O)c3ccc4c(c3)NC(=O)CO4)ccc12	Mdm2 MdmX PPI 65 | Mdm2 MdmX conf 54 | FLuc counter 109
CC(C)(C)OC(=O)[C@H](Cc1ccccc1)NC(=O)c1[nH]cnc1C(=O)Nc1cccc(Cl)c1	Mdm2 MdmX PPI 70.1 | Mdm2 MdmX conf inactive
C/C(=N\NC(=O)COc1cccc(C)c1)c1ccc2ccccc2c1O	Mdm2 MdmX PPI 52 | Mdm2 MdmX conf 61 | FLuc counter inactive
N#Cc1c(N)nc(Sc2ccc(Cl)cc2)c(C#N)c1-c1ccccc1Cl	Mdm2 MdmX PPI 79.6 | Mdm2 MdmX conf 48.0 | FLuc counter 50.8
CC(OC(=O)COc1ccc(C#N)cc1)C(=O)Nc1ccc(Cl)cn1 (centres undefined)	none
O=C1/C(=C/c2ccccc2)Nc2ccccc21	none
COc1ccccc1-c1cc(C(F)(F)F)nc(S(=O)(=O)CCCC(=O)Nc2cc(C)on2)n1	Mdm2 MdmX PPI 100.5 | Mdm2 MdmX conf 99.2 | FLuc counter inactive
O=C(OCc1cccc(C(F)(F)F)c1)c1ccc[nH]c1=O	none
COCCn1c(Cc2ccccc2)nnc1SCC(=O)N1CCCC1=O	none
CC(/C=N/NC(=O)c1cc(-c2ccncc2)nc2ccccc12)=C\c1ccco1	Mdm2 MdmX PPI 62.7 | Mdm2 MdmX conf 61.8 | FLuc counter 96.9
O=C(C1CCCN(c2ncnc3c2nc2n3CCCCC2)C1)N1CCN(c2cccc(Cl)c2)CC1 (centres undefined)	Mdm2 MdmX PPI 57 | Mdm2 MdmX conf inactive
CCC(=O)N/C(N)=N/c1nc(C)c2cc(C)c(C)cc2n1	A1 inh inconclusive, Mdm2 MdmX PPI 74 | Mdm2 MdmX conf 57 | FLuc counter 69
Cc1cc(N2CCN(C)CC2)nc2ccc(NC(=O)c3ccc4c(c3)OCO4)cc12	Mdm2 MdmX PPI 55 | Mdm2 MdmX conf inactive
Cc1cccc(Cn2c(O)c(N=NC(=S)Nc3ccccc3F)c3ccccc32)c1	Mdm2 MdmX PPI 63 | Mdm2 MdmX conf 42 | FLuc counter 54
CCSc1nc(N)c(C#N)c(-c2ccccc2Cl)c1C#N	Mdm2 MdmX PPI 50.0 | Mdm2 MdmX conf inactive | FLuc counter 65.9
COc1ccc(NC(=O)N(C)C[C@H]2Oc3c(NC(=O)Nc4ccc(C(F)(F)F)cc4)cccc3C(=O)N([C@H](C)CO)C[C@@H]2C)cc1	Mdm2 MdmX PPI 60 | Mdm2 MdmX conf 43 | FLuc counter 69
Cc1cnc(C(=O)NNC(=O)c2ccc(Br)cc2)cn1	Mdm2 MdmX PPI 60.8 | Mdm2 MdmX conf inactive | FLuc counter 69.3
Cc1cccc(OCC(=O)Nc2ccccc2N2CCN(C(=O)C(C)C)CC2)c1C	Mdm2 MdmX PPI 100 | Mdm2 MdmX conf inactive
O=C(Oc1c(CN2CCOCC2)cc(Cl)c2cccnc12)c1cccs1	Beta apoptosis 121.5, Mdm2 MdmX PPI 64.6 | Mdm2 MdmX conf 42.9 | FLuc counter 43.4
C/C(CC(=O)Nc1ccc(F)cc1F)=N\NC(=O)C(=O)N1CCCCC1	none
O=[N+]([O-])c1cccc(NC(=S)N2CCN(S(=O)(=O)c3ccccc3)CC2)c1	none
COc1ccc(CCNC(=O)C2(C)CCC(=O)N2Cc2ccc(C)cc2)cc1OC (centres undefined)	none
Cc1ccc(C)c(S(=O)(=O)/N=C2\C=C(NS(=O)(=O)c3ccccc3)C(=O)c3ccccc32)c1	none
Cc1ccc2nc(N(CCCN(C)C)C(=O)c3ccc(S(=O)(=O)N4CCc5ccccc5C4)cc3)sc2c1	Beta apoptosis 113.5, Mdm2 MdmX PPI 100.4 | Mdm2 MdmX conf 52.1 | FLuc counter inactive
COc1ccc(-c2csc3ncnc(Cl)c23)cc1	none
Cc1ccc(/C=C2/NC(=O)N(Cc3ccccc3)C2=O)o1	none
COCCCNC(CC(=O)Nc1cc(C)cc(C)c1)C(=O)O (centres undefined)	none
CCOc1ccccc1-c1nc(-c2ccc(NC(=O)c3ccc(Br)o3)cc2)no1	none
CCN1CCN(c2cc(-c3ccccc3)nc3cc(-c4cccc(F)c4)nn23)CC1	Mdm2 MdmX PPI 68 | Mdm2 MdmX conf inactive
Cc1cccc(Oc2ccccc2NC(=O)CSCC(=O)Nc2cc(C)on2)c1	Mdm2 MdmX PPI 67 (no result: Beta apoptosis, A1 inh) | Mdm2 MdmX conf 58 | FLuc counter 108
C/C(=N\NC(N)=S)c1ccc2c(c1)OCCO2	none
COc1ccc(-n2nnnc2S(=O)(=O)Cc2ccc(C(=O)O)cc2)cc1	none
CCOC(=O)C1=C(N)n2c(s/c(=C\c3ccco3)c2=O)=C(C(=O)OCC)C1c1ccco1 (centres undefined)	none (no result: NTR1 ag, 697 NFkB inh, Jurkat NFkB inh, Mdm2 MdmX PPI)
COc1ccc(/C=C/C(=O)OCC(=O)c2ccc3c(c2)NC(=O)CO3)cc1	Mdm2 MdmX PPI 92 | Mdm2 MdmX conf inactive
CSc1cccc(NC(=O)N2CCc3ccc(NC(=O)c4ccccn4)cc3C2)c1	none
CCCOc1ccccc1OCC(=O)Nc1cccc(S(=O)(=O)NC2=NCCC2)c1	none (no result: Beta apoptosis, A1 inh)
